Test results taken from PubChem BioAssay AID540259 (Broad Institute, 2011).
Measured potencies and affinities stand elsewhere. Active and inactive are the calls of the source.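 How the source made its calls: active means cell killing, meaning signal decrease, with fitted half-maximal dose at or below ten times the top valid tested dose; inconclusive means poor fit, or flat curve with 30 to 70% signal loss; inactive means the rest.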

Test: HeLa cell cytotoxicity, dose response, cytotoxicity control for MITF activator project, CellTiter-Glo luminescence, cherry-pick samples (AID 540259)
Details: HeLa viability, CellTiter-Glo ATP luminescence, 24 h; series mostly up to 35 µM
For `Cc1nc2ccccc2nc(=O)c1NNc1ccccc1`, the outcome was “inactive”.
With `NC(=O)c1cnn(-c2cc(Oc3ccccc3)ncn2)c1N` the outcome was “inactive”.
For `O=c1c2ccccc2oc2cc(NCCCn3ccnc3)ccc12`, the outcome was “inactive”.
For `Nc1nonc1-n1nnc(C(=O)N/N=C/c2ccc(OCc3ccccc3F)cc2)c1CN1CCCCC1`, the outcome was “inactive”.
With `Cc1ccc(O)c(-n2nc3ccccc3n2)c1` the outcome was “inactive”.
In the case of `CC(=O)N(c1ccccc1)c1nnc(-c2cnc(C)cn2)s1`, the outcome is reported as “inactive”.
With `Clc1ccc(SCc2cn3ccccc3n2)cc1` the outcome was “inactive”.
For `COc1cccc2[nH]c(=O)c(-c3ccccc3)cc12`, the outcome was “inactive”.
For `COc1ccccc1C(=O)NCCC(=O)NC1CCC(C)CC1` (configuration not stated), the outcome was “inactive”.
For `ClCCn1cnc2c(SCc3ccccc3)ncnc21`, the outcome was “inactive”.
For `CCCC(=O)N/C(N)=N/c1nc2ccccc2o1`, the outcome was “inactive”.
In the case of `O=C(c1cc(COc2ccc(F)cc2Cl)on1)N1CCCCCC1`, the outcome is reported as “inactive”.
In the case of `O=C(Cc1cccs1)NCc1ccc(Cl)cc1Cl`, the outcome is reported as “inactive”.
For `Cc1ccc(Nc2nnc(-c3ccccc3N)o2)cc1C`, the outcome was “inactive”.
For `CNC(=O)C(=O)Nc1nc(C23CC4CC(CC(C4)C2)C3)cs1`, the outcome was “inactive”.
In the case of `COC(=O)c1cn(CC(=O)NCc2cccs2)c2ccccc12`, the outcome is reported as “inactive”.
For `c1ccc(-c2nc3ccccc3[nH]2)cc1`, the outcome was “inactive”.
With `Brc1ccc(OCc2cn3ccccc3n2)cc1` the outcome was “inactive”.
For `FC(F)(F)c1cnc(-c2cnc(-c3cccnc3)nc2)c(Cl)c1`, the outcome was “inactive”.
For `Cc1cc(Cl)ccc1OCc1cn2cccnc2n1`, the outcome was “inactive”.
In the case of `Cc1ccc(-c2cn(-c3ccccc3)c(=S)[nH]2)cc1C`, the outcome is reported as “inactive”.
With `CC(C)(C)n1ncc2c(=O)n(CC(=O)c3ccccc3)cnc21` the outcome was “inactive”.
